Source: PubChem BioAssay (NCATS)
Records with an inconclusive call do not appear. Calls of active or inactive are those of the source. The call rests on the fitted dose curve; in most records, active means well fitted curve in the direction sought with a large enough effect; inconclusive means small, poorly fitted or top-dose-only effect, or another doubt; inactive means no such curve, though single readings can be large; an effect the other way counts as inactive or inconclusive. Where a SMILES comes first, the peptide text is derived from it. [ ]: non-standard residue; d: D form. dPhe(4-Cl) = N[C@H](Cc1ccc(Cl)cc1)C(=O)O; d2Nal = N[C@H](Cc1ccc2ccccc2c1)C(=O)O; dCit = NC(=O)NCCC[C@@H](N)C(=O)O; d3Pal = N[C@H](Cc1cccnc1)C(=O)O

Key:
C33A = experiment: Primary qHTS to identify gynecologic anti-cancer compounds using libraries of approved drugs and bioactive compounds (AID 1345084); conditions: Gynecologic cancer cell panel viability, ATPlite luminescence, 48 h; series mostly up to 57.5 µM; further: nearly all actives have a fitted effect of over 55% in size
Method in brief: (§1)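 Five-concentration response, 48 h; readout is ATP-driven luciferase luminescence.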

CAOV3 = experiment: as above; conditions: Gynecologic cancer cell panel viability, ATPlite luminescence, 48 h; series mostly up to 57.5 µM
Method in brief: as §1

CASKI = experiment: as above; conditions: Gynecologic cancer cell panel viability, ATPlite luminescence, 48 h; series mostly up to 57.5 µM
Method in brief: as §1

Es-2 = experiment: as above; conditions: Gynecologic cancer cell panel viability, ATPlite luminescence, 48 h; series mostly up to 57.5 µM
Method in brief: as §1

HeLa = experiment: as above; conditions: Gynecologic cancer cell panel viability, ATPlite luminescence, 48 h; series mostly up to 57.5 µM
Method in brief: as §1

Hek293T = experiment: as above; conditions: Gynecologic cancer cell panel viability, ATPlite luminescence, 48 h, control line for the selectivity index; series mostly up to 57.5 µM
Method in brief: as §1

JEG-3 = experiment: as above; conditions: Gynecologic cancer cell panel viability, ATPlite luminescence, 48 h; series mostly up to 57.5 µM
Method in brief: as §1

OV90 = experiment: as above; conditions: Gynecologic cancer cell panel viability, ATPlite luminescence, 48 h; series mostly up to 57.5 µM
Method in brief: as §1

PA-1 = experiment: as above; conditions: Gynecologic cancer cell panel viability, ATPlite luminescence, 48 h; series mostly up to 57.5 µM
Method in brief: as §1

Tov-21-G = experiment: as above; conditions: Gynecologic cancer cell panel viability, ATPlite luminescence, 48 h; series mostly up to 57.5 µM
Method in brief: as §1

Tov112D = experiment: as above; conditions: Gynecologic cancer cell panel viability, ATPlite luminescence, 48 h; series mostly up to 57.5 µM
Method in brief: as §1

SKOV3 = experiment: as above; conditions: Gynecologic cancer cell panel viability, ATPlite luminescence, 48 h; series mostly up to 57.5 µM
Method in brief: as §1

[1] = qHTS assay to identify inhibitors of the type 1 interferon - major histocompatibility complex class I in skeletal muscle: Counter screen cell viability and HiBit confirmation (AID 1347412); conditions: iHSKM muscle cells + IFN-b, HiBiT or CellTiter-Glo, 24 h, at 45.9 µM (top of the series); further: nearly all actives have a fitted effect of over 60% in size
Method in brief: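 Luminescence read-out: Nano-Glo HiBiT lytic signal from C-terminally HiBiT-tagged HLA-B in CRISPR-edited human myoblasts, plus CellTiter Glo ATP as viability counter screen. IFN-beta 4.0 ng/ml; 24 hrs treatment at 37 C, 5% CO2.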
On the % scale 0 is the no-effect control and ±100 the full control effect.

CC1CC(O)/C=C/C(O)C(O)CC(=O)Cc2c(Cl)c(O)cc(O)c2C(=O)O1 (stereo unspecified)
inactive: Potency (C33A) | Potency (CAOV3) | Potency (CASKI) | Potency (Es-2) | Potency (HeLa) | Potency (Hek293T) | Potency (JEG-3) | Potency (OV90) | Potency (PA-1) | Potency (Tov-21-G) | Potency (Tov112D)

Cc1cc(O)cc(O[C@@H]2O[C@H](CO)[C@@H](O)[C@H](O)[C@H]2O)c1
inactive: Potency (C33A) | Potency (CAOV3) | Potency (CASKI) | Potency (Es-2) | Potency (HeLa) | Potency (Hek293T) | Potency (JEG-3) | Potency (OV90) | Potency (PA-1) | Potency (Tov-21-G) | Potency (Tov112D)

Cc1ccc(-c2ccc3c(ccc4sc5c(c43)NC[C@@H](C)NC5=O)n2)cn1
inactive: Potency (C33A) | Potency (CAOV3) | Potency (CASKI) | Potency (Es-2) | Potency (HeLa) | Potency (Hek293T) | Potency (JEG-3) | Potency (OV90) | Potency (PA-1) | Potency (SKOV3) | Potency (Tov-21-G) | Potency (Tov112D) | activity change, negative = inhibition ([1]; HiBiT) -1.05% | activity change, negative = inhibition ([1]; Viability) 10.5%

CC(C)S(=O)(=O)NC[C@H](C)c1ccc(NC(=O)c2cc(F)cc(F)c2)cc1
inactive: Potency (C33A) | Potency (CAOV3) | Potency (CASKI) | Potency (Es-2) | Potency (HeLa) | Potency (Hek293T) | Potency (JEG-3) | Potency (OV90) | Potency (PA-1) | Potency (SKOV3) | Potency (Tov-21-G) | Potency (Tov112D)

C[C@@H]1CCN(C(=O)N2CCCC2)C[C@@H]1N(C)c1ncnc2[nH]ccc12
inactive: Potency (C33A) | Potency (CAOV3) | Potency (CASKI) | Potency (Es-2) | Potency (HeLa) | Potency (Hek293T) | Potency (JEG-3) | Potency (OV90) | Potency (PA-1) | Potency (SKOV3) | Potency (Tov112D)

CC(NC(=O)CCc1nc2ccccc2c(=O)[nH]1)c1ccccc1 (stereo unspecified)
inactive: Potency (C33A) | Potency (CAOV3) | Potency (CASKI) | Potency (Es-2) | Potency (HeLa) | Potency (Hek293T) | Potency (JEG-3) | Potency (OV90) | Potency (PA-1) | Potency (Tov-21-G) | Potency (Tov112D)

C[C@@H]1C(=O)OC[C@H]2C(C(=O)O)=C[C@@H]3CC(C)(C)C[C@]312
inactive: Potency (C33A) | Potency (CAOV3) | Potency (CASKI) | Potency (Es-2) | Potency (HeLa) | Potency (Hek293T) | Potency (JEG-3) | Potency (OV90) | Potency (PA-1) | Potency (SKOV3) | Potency (Tov112D)

c1ccc(N2CCN(CCc3nn[nH]n3)CC2)cc1
inactive: Potency (C33A) | Potency (CAOV3) | Potency (CASKI) | Potency (Es-2) | Potency (HeLa) | Potency (Hek293T) | Potency (JEG-3) | Potency (OV90) | Potency (PA-1) | Potency (Tov-21-G) | Potency (Tov112D)

CS(=O)(=O)c1ccc([C@H](CC2CCCC2)C(=O)Nc2nccs2)cc1
inactive: Potency (C33A) | Potency (CAOV3) | Potency (CASKI) | Potency (Es-2) | Potency (HeLa) | Potency (Hek293T) | Potency (JEG-3) | Potency (OV90) | Potency (PA-1) | Potency (Tov-21-G) | Potency (Tov112D)

CC1(C)CC[C@]2(C(=O)O[C@@H]3O[C@H](CO[C@@H]4O[C@H](CO)[C@@H](O)[C@H](O)[C@H]4O[C@@H]4O[C@H](CO)[C@@H](O)[C@H](O)[C@H]4O)[C@@H](O)[C@H](O[C@@H]4O[C@H](CO)[C@@H](O)[C@H](O)[C@H]4O)[C@H]3O)CC[C@]3(C)C(=CCC4[C@@]5(C)CC[C@@H](O)[C@@](C)(C(=O)O[C@@H]6O[C@H](CO)[C@@H](O)[C@H](O)[C@H]6O)C5CC[C@]43C)[C@@H]2C1 (stereo partly specified)
inactive: activity change, negative = cytotoxicity (C33A) -23% [at 6.55 µM] | activity change, negative = cytotoxicity (CAOV3) 2.18% [at 6.55 µM] | activity change, negative = cytotoxicity (CASKI) -2.18% [at 6.55 µM] | activity change, negative = cytotoxicity (Es-2) 0.72% [at 6.55 µM] | activity change, negative = cytotoxicity (HeLa) 5.19% [at 6.55 µM] | activity change, negative = cytotoxicity (Hek293T) 16.4% [at 6.55 µM] | activity change, negative = cytotoxicity (JEG-3) -0.894% [at 6.55 µM] | activity change, negative = cytotoxicity (OV90) -0.699% [at 6.55 µM] | activity change, negative = cytotoxicity (PA-1) 5.56% [at 6.55 µM] | activity change, negative = cytotoxicity (SKOV3) -6.61% [at 6.55 µM] | activity change, negative = cytotoxicity (Tov-21-G) -1.95% [at 6.55 µM] | activity change, negative = cytotoxicity (Tov112D) -1.22% [at 6.55 µM]

CC(=O)N[C@H](Cc1ccc2ccccc2c1)C(=O)N[C@H](Cc1ccc(Cl)cc1)C(=O)N[C@H](Cc1cccnc1)C(=O)N[C@@H](CO)C(=O)N[C@@H](Cc1ccc(O)cc1)C(=O)N[C@H](CCCNC(N)=O)C(=O)N[C@@H](CC(C)C)C(=O)N[C@@H](CCCN=C(N)N)C(=O)N1CCC[C@H]1C(=O)N[C@H](C)C(N)=O (Ac-[d2Nal][dPhe(4-Cl)][d3Pal]SY[dCit]LRP[dA]-NH2)
inactive: Potency (C33A) | Potency (CAOV3) | Potency (CASKI) | Potency (Es-2) | Potency (HeLa) | Potency (Hek293T) | Potency (JEG-3) | Potency (OV90) | Potency (PA-1) | Potency (Tov-21-G) | Potency (Tov112D)

COC(=O)CC(O)C1OC(c2ccccc2)C(O)C1O (stereo unspecified)
inactive: Potency (C33A) | Potency (CAOV3) | Potency (CASKI) | Potency (Es-2) | Potency (HeLa) | Potency (Hek293T) | Potency (JEG-3) | Potency (OV90) | Potency (PA-1) | Potency (SKOV3) | Potency (Tov-21-G) | Potency (Tov112D)

OCC(CO[C@@H]1O[C@H](CO)[C@@H](O)[C@H](O)[C@H]1O)c1ccc2c(c1)OCO2 (stereo partly specified)
inactive: Potency (C33A) | Potency (CAOV3) | Potency (CASKI) | Potency (Es-2) | Potency (HeLa) | Potency (Hek293T) | Potency (JEG-3) | Potency (OV90) | Potency (PA-1) | Potency (Tov-21-G) | Potency (Tov112D)

Cc1ccccc1NC(=O)Nc1ccc(CC(=O)N(C)[C@@H](CC(C)C)C(=O)NCC[C@H](NC(=O)[C@@H]2CCCN2S(=O)(=O)c2cc(Cl)cc(Cl)c2)C(=O)O)cc1
inactive: Potency (C33A) | Potency (CAOV3) | Potency (CASKI) | Potency (Es-2) | Potency (HeLa) | Potency (Hek293T) | Potency (JEG-3) | Potency (OV90) | Potency (PA-1) | Potency (SKOV3) | Potency (Tov-21-G) | Potency (Tov112D)
